Results on five compounds are retold here after PubChem BioAssay.

Activity calls are given as the source filed them.

Assay [1] deals with Albumin (Bos taurus) (UniProt P02769). As to the kind of experiment: compounds binding labelled BSA control protein – biochemical, small-molecule microarray, Alexa647 label, 635/667 nm fluorescence, artefact control for SMM control protein annotation, profiling panel (AID 1118).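 Note: score merges 667 nm emission intensity and signal-to-noise per printed compound spot.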 The following applies: BSA-A647 binding, fluorescence 635 nm, higher = more signal.
Assay [2] in a line: probe aXIP binding to arrayed compounds – biochemical, NeuroSMM set, 635/667 nm fluorescence, primary screen (AID 1119).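 Note: probe is the protein aXip251-270 applied at 1 µg/mL to compound-printed slides; binding of probe to printed compounds measured as 667 nm fluorescence plus signal to noise.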 The following applies: small-molecule microarray, higher = more signal, called active from +8 up or from −8 down.
A short description of assay [3]: probe aNOTCH3 binding on compound microarray – biochemical, small-molecule microarray, 635/667 nm fluorescence, primary screen (AID 1120).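 Note: probe is a biotin-tagged antibody raised against NOTCH3 rather than NOTCH3 protein; score merges spot fluorescence near 667 nm with spot signal to noise.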 The following applies: higher = more signal.
A short description of assay [4]: probe aNOTCH2 binding on compound microarray – biochemical, small-molecule microarray, 635/667 nm fluorescence, primary screen (AID 1121).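 Note: score merges feature fluorescence read at 667 nm with its signal to noise.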 The following applies: higher = more signal.
In assay [5] the target is Carbonic anhydrase 2 (Homo sapiens) (UniProt P00918). Briefly: compounds binding carbonic anhydrase 2 – biochemical, small-molecule microarray, Alexa647-labelled CAII, profiling panel (AID 1122). The following applies: CAII-A647 binding fluorescence, higher = more signal.
Assay [6] can be described thus: COS7 lysate on small-molecule microarray, probe aHis, 635 nm (AID 1123).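 Note: z-score combines 667nm fluorescence intensity with signal-to-noise per printed compound spot.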 The following applies: COS7 cell lysate, fluorescence, higher = more signal.
A short description of assay [7]: probe aLAP1 signal on lysate-treated microarray – cell lysate, small-molecule microarray, COS7 lysate, primary screen (AID 1124).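 Note: lysate comes from COS7 cells expressing LAP1 and is applied at 0.3 µg/mL; score merges spot fluorescence near 667 nm with signal-to-noise over triplicate slides.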 The following applies: probe aLAP1, fluorescence, higher = more signal.
The test system of assay [8] is Sam68 (KHDRBS1). Briefly: compounds binding KHDRBS1 protein – biochemical, small-molecule microarray, 635 nm fluorescence, primary screen (AID 1125).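 Note: score merges 667 nm channel intensity with signal to noise over triplicate slides.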 The following applies: higher = more signal.
Assay [9] concerns Chordin-like protein 2 (CHRDL2). Briefly: compounds binding chordin-like 2 – biochemical, small-molecule microarray, 635 nm fluorescence, primary screen (AID 1126).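 Note: printed compound slides probed with Chrdl2 protein at 4 µg/mL for 1 h at 4 C; score merges 667 nm emission intensity with signal to noise over three replicate slides.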 The following applies: fluorescence 635 nm, higher = more signal.
Assay [10] has as its target Concanavalin-A (Canavalia ensiformis) (UniProt P02866). Briefly: compounds binding concanavalin A lectin – biochemical, small-molecule microarray, Alexa647 label, 635 nm, artefact control for SMM control protein annotation, primary screen (AID 1127).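 Note: z combines 667 nm emission intensity with signal-to-noise across three replicate slides.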 The following applies: ConA-A647 binding fluorescence, higher = more signal.
A short description of assay [11]: compounds binding Alexa647 anti-His antibody – biochemical, small-molecule microarray, 635 nm fluorescence, artefact control for SMM control protein annotation, primary screen (AID 1128).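 Note: score merges feature fluorescence with signal-to-noise for each printed compound spot.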 The following applies: higher = more signal.
For assay [12], the system named is Human papillomavirus type 1a E7 protein (residues 1-88). As to the kind of experiment: HPV1a E7 small-molecule binders, primary screen, biochemical, small-molecule microarray, residues 1-88, 635 nm (AID 1129). The following applies: small-molecule microarray binding, fluorescence 635 nm; higher = more signal.
Assay [13] has as its target Focal adhesion kinase 1 (Homo sapiens) (UniProt Q05397). Briefly: PTK2 protein binding on printed compound slides – biochemical, small-molecule microarray, 635/667 nm fluorescence, BSA, DTT, primary screen (AID 1130).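 Note: composite of spot emission at 667 nm and signal to noise over triplicate slides.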 The following applies: 635 nm fluorescence, higher = more signal.
Assay [14] deals with Fibrinogen (Alexa647-labelled). Briefly: Alexa647-fibrinogen binding to printed small molecules – biochemical, small-molecule microarray, 635/667 nm fluorescence, artefact control for SMM control-protein annotation, profiling panel (AID 1131).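 Note: z-score merges 667 nm fluorescence with per-spot signal-to-noise over triplicate slides.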 The following applies: fibrinogen-A647 binding fluorescence, higher = more signal.
In assay [15] the target is Follistatin (Homo sapiens) (UniProt P19883). As to the kind of experiment: FST protein binding to printed compounds – biochemical, small-molecule microarray, 635/667 nm fluorescence, primary screen (AID 1132). The following applies: 635 nm fluorescence, higher = more signal.
The target of assay [16] is Fibroblast growth factor 2 (Homo sapiens) (UniProt P09038). Briefly: basic fibroblast growth factor binding to printed compounds – biochemical, small-molecule microarray, 635/667 nm fluorescence, primary screen (AID 1133). The following applies: FGF2, fluorescence 635/667, higher = more signal.
Assay [17] in a line: JC-1 mitochondrial potential readout, lung cancer cells – cell-based, A549, JC-1 fluorescence, basal, 24 h, 100 nL, profiling panel (AID 1138).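 Note: A549 lung adenocarcinoma cells under basal conditions with no added stimulus; test concentration not given here.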 The following applies: higher = more signal.
Assay [18] concerns Lefty1. Briefly: Lefty1 protein binding to printed compounds – biochemical, small-molecule microarray, 635/667 nm fluorescence, primary screen (AID 1139). The following applies: fluorescence 635/667, higher = more signal.
Assay [19] has as its system wheat germ agglutinin (Triticum aestivum), Alexa647-labelled. Briefly: Alexa647-WGA lectin binding to printed small molecules – biochemical, small-molecule microarray, 635/667 nm fluorescence, artefact control for SMM control-protein annotation, profiling panel (AID 1140).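 Note: score merges 667 nm feature emission with signal to noise over triplicate slides.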 The following applies: WGA-A647 binding, 635 nm fluorescence, higher = more signal.
Assay [20] concerns the target Luciferin 4-monooxygenase (Photinus pyralis) (UniProt P08659). Briefly: inhibition of purified Photinus pyralis luciferase – biochemical, luminescence, purified enzyme, 2006 set, primary screen (AID 1141).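 Note: cell-free assay with purified firefly luciferase at 100 ng per well in PBS; test concentration not given here.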 The following applies: purified firefly luciferase, SteadyGlo luminescence, 30 min; higher = more signal, called active from +8 up or from −8 down.

Albumin (Bos taurus), sequence (P02769 whole entry, looked up): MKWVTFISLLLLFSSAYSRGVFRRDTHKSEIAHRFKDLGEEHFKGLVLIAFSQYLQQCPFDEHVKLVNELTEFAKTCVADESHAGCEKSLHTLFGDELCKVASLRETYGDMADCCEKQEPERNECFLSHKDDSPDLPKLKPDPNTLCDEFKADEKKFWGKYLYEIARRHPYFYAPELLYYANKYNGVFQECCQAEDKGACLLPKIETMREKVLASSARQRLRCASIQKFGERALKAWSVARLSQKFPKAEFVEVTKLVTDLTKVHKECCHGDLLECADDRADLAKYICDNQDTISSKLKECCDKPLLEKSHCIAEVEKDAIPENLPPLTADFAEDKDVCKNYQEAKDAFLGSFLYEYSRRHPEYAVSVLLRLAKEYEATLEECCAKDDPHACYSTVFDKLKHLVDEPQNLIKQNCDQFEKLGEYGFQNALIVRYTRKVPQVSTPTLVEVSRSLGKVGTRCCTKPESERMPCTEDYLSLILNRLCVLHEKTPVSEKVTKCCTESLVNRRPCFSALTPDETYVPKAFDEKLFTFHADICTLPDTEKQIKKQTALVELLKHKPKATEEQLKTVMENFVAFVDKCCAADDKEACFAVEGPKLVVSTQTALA
Concanavalin-A (Canavalia ensiformis), sequence (P02866 whole entry, looked up): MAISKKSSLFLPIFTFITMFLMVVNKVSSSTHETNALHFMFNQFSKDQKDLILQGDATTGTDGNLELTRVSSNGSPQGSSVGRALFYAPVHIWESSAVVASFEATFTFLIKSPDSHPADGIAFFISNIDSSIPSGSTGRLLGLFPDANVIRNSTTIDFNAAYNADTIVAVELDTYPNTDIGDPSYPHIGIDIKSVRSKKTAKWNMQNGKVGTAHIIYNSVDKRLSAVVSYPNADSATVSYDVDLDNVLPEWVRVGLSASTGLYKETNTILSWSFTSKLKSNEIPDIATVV
Follistatin (Homo sapiens), sequence (P19883 whole entry, looked up): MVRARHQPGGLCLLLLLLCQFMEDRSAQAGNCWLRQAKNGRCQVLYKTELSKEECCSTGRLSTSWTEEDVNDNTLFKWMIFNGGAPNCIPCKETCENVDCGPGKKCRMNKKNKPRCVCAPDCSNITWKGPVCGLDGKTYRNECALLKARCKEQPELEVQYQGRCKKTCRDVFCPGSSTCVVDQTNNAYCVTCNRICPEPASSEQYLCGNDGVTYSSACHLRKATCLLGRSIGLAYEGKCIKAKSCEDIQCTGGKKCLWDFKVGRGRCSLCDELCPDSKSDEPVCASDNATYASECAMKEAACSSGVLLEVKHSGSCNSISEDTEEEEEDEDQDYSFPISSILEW
Fibroblast growth factor 2 (Homo sapiens), sequence (P09038 whole entry, looked up): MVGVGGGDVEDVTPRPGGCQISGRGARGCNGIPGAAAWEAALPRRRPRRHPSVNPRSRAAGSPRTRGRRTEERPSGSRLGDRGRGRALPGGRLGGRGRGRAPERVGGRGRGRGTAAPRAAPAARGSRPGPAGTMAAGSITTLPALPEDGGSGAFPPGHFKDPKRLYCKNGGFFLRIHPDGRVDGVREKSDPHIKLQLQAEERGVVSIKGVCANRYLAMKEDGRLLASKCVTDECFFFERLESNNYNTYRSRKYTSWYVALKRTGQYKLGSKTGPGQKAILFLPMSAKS
Luciferin 4-monooxygenase (Photinus pyralis), sequence (P08659 whole entry, looked up): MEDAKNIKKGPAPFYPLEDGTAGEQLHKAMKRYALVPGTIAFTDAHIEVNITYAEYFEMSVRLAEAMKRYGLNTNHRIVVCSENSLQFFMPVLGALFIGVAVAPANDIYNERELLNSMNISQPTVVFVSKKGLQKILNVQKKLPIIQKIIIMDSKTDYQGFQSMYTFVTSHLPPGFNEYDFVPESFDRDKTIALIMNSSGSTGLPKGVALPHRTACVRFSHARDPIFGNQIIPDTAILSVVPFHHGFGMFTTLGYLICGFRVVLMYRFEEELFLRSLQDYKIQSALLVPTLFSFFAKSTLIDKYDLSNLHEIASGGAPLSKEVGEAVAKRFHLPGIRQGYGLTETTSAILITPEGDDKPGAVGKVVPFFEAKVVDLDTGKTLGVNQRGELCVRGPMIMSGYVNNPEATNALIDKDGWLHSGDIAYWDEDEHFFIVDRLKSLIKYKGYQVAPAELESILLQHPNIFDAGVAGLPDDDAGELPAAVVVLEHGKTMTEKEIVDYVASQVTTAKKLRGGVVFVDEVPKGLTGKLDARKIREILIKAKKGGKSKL
Focal adhesion kinase 1 (Homo sapiens), sequence (Q05397 whole entry, looked up): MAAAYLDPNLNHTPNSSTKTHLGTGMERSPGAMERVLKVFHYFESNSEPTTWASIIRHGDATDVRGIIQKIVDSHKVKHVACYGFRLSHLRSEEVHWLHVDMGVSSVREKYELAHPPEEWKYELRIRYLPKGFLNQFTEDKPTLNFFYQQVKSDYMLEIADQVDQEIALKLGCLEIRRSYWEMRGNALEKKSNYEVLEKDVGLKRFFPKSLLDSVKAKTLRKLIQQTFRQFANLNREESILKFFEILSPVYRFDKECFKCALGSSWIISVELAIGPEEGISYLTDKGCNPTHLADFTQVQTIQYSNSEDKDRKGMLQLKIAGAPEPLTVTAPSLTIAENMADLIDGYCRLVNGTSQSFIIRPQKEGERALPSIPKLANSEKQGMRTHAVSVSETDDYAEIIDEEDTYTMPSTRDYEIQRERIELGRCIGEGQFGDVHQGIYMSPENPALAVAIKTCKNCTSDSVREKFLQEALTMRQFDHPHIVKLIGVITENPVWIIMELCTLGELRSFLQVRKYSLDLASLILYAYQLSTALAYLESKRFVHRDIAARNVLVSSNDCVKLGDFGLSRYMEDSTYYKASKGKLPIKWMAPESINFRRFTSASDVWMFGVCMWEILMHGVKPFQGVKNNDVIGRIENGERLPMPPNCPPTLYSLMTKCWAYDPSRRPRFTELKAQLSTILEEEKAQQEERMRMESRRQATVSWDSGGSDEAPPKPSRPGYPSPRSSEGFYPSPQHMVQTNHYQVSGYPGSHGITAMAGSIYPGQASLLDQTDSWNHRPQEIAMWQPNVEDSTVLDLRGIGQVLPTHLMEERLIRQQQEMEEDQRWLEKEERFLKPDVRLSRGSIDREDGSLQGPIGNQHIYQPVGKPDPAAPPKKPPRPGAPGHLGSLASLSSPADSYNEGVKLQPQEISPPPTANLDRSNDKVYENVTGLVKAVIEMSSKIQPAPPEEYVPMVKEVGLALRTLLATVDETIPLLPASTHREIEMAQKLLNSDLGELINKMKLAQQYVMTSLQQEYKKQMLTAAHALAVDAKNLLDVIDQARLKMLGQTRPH

Regarding `CN(C)CCCNC(=O)[C@@H]1c2ccccc2C(=O)N(Cc2ccccc2C(F)(F)F)[C@H]1c1ccc(CO)cc1`, the composite z-score in assay [1] was 0.334; in assay [3], -0.0106; in assay [4], -0.0996; in assay [5] it was 0.338; in [6], 1.35; in assay [7], 0.2. The composite z-score in assay [8] is 0.793; in assay [9], -1.5; in assay [10], 0.0021; in [11], -1.51; in assay [12], 0.197; in assay [13], -0.142. The composite z-score in [14] was -0.126; in [15] it was 0.0865; in assay [16] it was -0.361; in assay [18], -0.913; in assay [19], 0.1. The composite Z-score in assay [2] is 0.0871 (inactive). The figures for the z-score in assay [17] and in assay [20] were 2.89 and -1.13 (inactive), respectively.
In the case of `O=C(NCCN1CCOCC1)[C@@H]1c2ccccc2C(=O)N(Cc2ccccc2C(F)(F)F)[C@H]1c1ccc(CO)cc1`, the composite z-score in assay [1] was 0.0089; in assay [3] it was -0.425; in assay [4], -0.108; in [5], 0.341; in [6], -0.0272; in [7], 2.49. Moreover, the composite z-score in assay [8] is 1.29; in assay [9], -0.93; in assay [10], 0.0882; in [11] it was -1.48; in assay [12], 0.0783; in assay [13], -0.331. Moreover, the composite z-score in assay [14] was -0.676; in assay [15] it was -0.2; in assay [16], -0.0425; in [18] it was -1.24; in assay [19], 0.708. Moreover, the composite Z-score in [2] was -0.141 (inactive). Besides, the z-score in assay [17] is 2.63; in assay [20], -0.676 (inactive).
Consider `C=CCC(OC(C)=O)[C@@H]1[C@@H](N(Cc2ccc(-c3cccc(C(F)(F)F)c3)o2)C(=O)Cc2ccc(F)cc2)c2cc(OCCCO)ccc2N1C(=O)Cc1ccc2ccccc2c1` (stereo not given in full), for which the composite z-score is -0.0508 in assay [1]; -0.182 in [3]; -0.104 in [4]; -0.25 in assay [5]; 0.121 in assay [6]; -0.169 in assay [7]. Also, the composite z-score in [8] is -2.04; in assay [9], 0.0229; in assay [10], -0.492; in assay [11], 0.114; in assay [12], -1.33; in assay [13], -0.216. The composite z-score in [14] was -0.193; in assay [15] it was 0.112; in [16], -0.599; in [18], -0.482; in assay [19] it was 0.0382. In [2], the composite Z-score was -0.186 (inactive). The z-score is 0.696 in assay [17] and -0.442 (inactive) in assay [20].
In the case of `O=C1O[C@H](Cc2ccccc2)[C@@H]2[C@H]3C=CCCC=C3CN2[C@H]1Cc1ccc(O)cc1`, the composite z-score is -0.314 in [1]; 0.0208 in assay [3]; -0.122 in assay [4]; 0.746 in assay [5]; -0.265 in assay [6]; -0.256 in assay [7]. Also, the composite z-score in [8] was -1.09; in [9], -0.278; in assay [10], -0.211; in assay [11], 1.38; in assay [12], -1.36; in assay [13], 0.203. In addition, the composite z-score in assay [14] is -2.73; in assay [15] it was 0.16; in [16], -0.579; in assay [18], 0.262; in assay [19], 0.778. Besides, the composite Z-score in assay [2] is -0.263 (inactive). Further, the z-score in [17] was -0.653; in assay [20], -0.992 (inactive).
With `CO[C@H]1O[C@H](CO)[C@@H](OC(=O)Nc2ccccc2)[C@H](OC(=O)Nc2ccccc2)[C@H]1OC(=O)Nc1ccccc1`, the composite z-score is 0.729 in [1]; -0.0918 in [3]; -0.0567 in assay [4]; 0.521 in [5]; 2.45 in [6]; 0.373 in assay [7]. Moreover, the composite z-score in assay [8] is 1.3; in assay [9], -0.0958; in assay [10], 1.15; in assay [11] it was 2.2; in [12], 1.26; in [13], 0.972. Also, the composite z-score worked out at 1.01 in [14]; 0.943 in assay [15]; 1.02 in assay [16]; 0.389 in assay [18]; 0.791 in assay [19]. In assay [2], the composite Z-score is -0.375 (inactive). In addition, the z-score is 0.281 in assay [17] and 1.15 (inactive) in assay [20].
